Z-score data for eleven compounds are collected here from PubChem BioAssay.

SMILES strings stand for the structures. Active and inactive are the calls of the source.

The assay in a line: E. coli acrAB mutant growth effects, primary screen, E. coli filamentation inducers, strain DRC39, OD650, 24 h (AID 1178).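 Note: growth measured as culture turbidity by optical density at 650 nm; test concentration not given here.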 Conditions: higher = more signal, called active from +8 up or from −8 down.
`COc1cc2c(cc1O)C(c1cccs1)N(Cc1sc3ccccc3c1Cl)CC2` (stereo unspecified): the z-score is -0.0316 (inactive).
With `CC(C)(C)OC(=O)CC[C@]12N=C(c3ccc(OCCCO)cc3)O[C@H]1c1ccccc1N(Cc1ccccc1)C2=O` the figure was 1.1 (inactive); with `O=C1C2C=CC(C(O)c3ccc(I)cc3)N(Nc3ccccc3)C2C(=O)N1c1ccccc1` (stereo unspecified), -1.07 (inactive); with `C=CCN1C(=O)[C@@]2(O[C@@H](CCO)[C@H]([Si](C)(C)c3ccc(OC)cc3)[C@H]2C)c2cc(N3CCOC3=O)ccc21`, 0.891 (inactive).
The same measure for `CCOC(=O)C1=C[C@@H](C(C)(C)C)N(S(=O)(=O)c2ccc(C)cc2)[C@H]1c1cccc(Cl)c1`: -0.326 (inactive); for `CO[C@H]1O[C@H](CO)[C@@H](OC(=O)Nc2cccc(F)c2)[C@H](OC(=O)Nc2ccccc2-c2ccccc2)[C@H]1OC(=O)Nc1ccccc1-c1ccccc1`: -0.852 (inactive).
The same measure for `COCC(=C=CC[C@@H](O)c1ccc(OCCO)cc1)CCO`: 1.41 (inactive).
Regarding `C=CCC(OC(C)=O)[C@@H]1[C@@H](N(Cc2ccc(-c3cccc(C(F)(F)F)c3)o2)C(=O)Cc2ccc(OC)cc2)c2cc(OCCCO)ccc2N1C(=O)Cc1ccc2ccccc2c1` (stereo partly specified), the z-score was 0.532 (inactive).
With `CN1C(=O)[C@@H]2[C@@H](CC(COc3ccccc3)=C([C@H](O)CCc3ccccc3)[C@@H]2CO)C1=O` the figure was 2.19 (inactive); with `COc1cc(NN2C(C(O)C3CCCCC3)C=CC3C(=O)N(C)C(=O)C32)cc(OC)c1OC` (stereo unspecified), -0.276 (inactive); with `C=CCC(OC(C)=O)[C@@H]1[C@@H](N(Cc2cccc3ccccc23)C(=O)c2ccc(-c3ccccc3)cc2)c2cc(OCCCO)ccc2N1C(=O)c1ccc(-c2ccccc2)cc1` (stereo partly specified), -0.277 (inactive).
